Results from PubChem BioAssay (Tox21).
Results filed as inconclusive are left out. The source made the active and inactive calls. Unless noted, calls follow the shape of the dose curve; as a rule, active = well fitted curve in the direction sought with a large enough effect in the repeat runs; inconclusive = weak or mixed curves; inactive = no such curve, though single readings can be large; an effect the other way counts as inactive or inconclusive.

Key:
[1] = qHTS assay to identify small molecule agonists of the hypoxia (HIF-1) signaling pathway - cell viability counter screen (AID 1224844; calls by dose curve; also: nearly all actives have a fitted effect of over 50% in size)
Outline: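 Cytotoxicity was measured in parallel with the HRE-driven beta-lactamase readout: after 17 hrs of compound exposure at 37C, HRE-bla ME-180 cells received CellTiter-Glo and luminescence was recorded 30 min later.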

[2] = qHTS assay to identify small molecule agonists of H2AX (AID 1224845; active = well fitted activation curve with a large enough effect in the signal ratio in the repeat runs, not every such curve was filed as active; the % refers to the signal ratio)
Outline: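 Phospho-H2AX Ser139 measured by HTRF (ex 320 nm; em 665 and 620 nm) after 24 hr antibody incubation. Compounds, 15 concentrations, 0.76% DMSO, were applied to CHO-K1 cells for 3hr at 37C before lysis.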

[3] = qHTS assay to identify small molecule agonists of the hypoxia (HIF-1) signaling pathway (AID 1224846; active = well fitted activation curve with a large enough effect in the signal ratio in the repeat runs, not every such curve was filed as active; the % refers to the signal ratio)
Outline: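 Compounds from the Tox21 10K library, dissolved in DMSO, are tested for induction of a hypoxia response element–controlled beta-lactamase reporter in ME-180 cells. Exposure lasts 17 hrs at 37C after a 5 hr settling period, followed by CCF4-AM FRET substrate.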

[4] = qHTS assay to identify small molecule agonists of H2AX - cell viability counter screen (AID 1224847; calls by dose curve; also: top concentration of the series differs between compounds; nearly all actives have a fitted effect of over 30% in size)
Outline: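 Quantitative HTS viability measurement: CHO-K1 wild-type cells in serum (10% FBS) medium, short 3 hr drug exposure at 37C with 0.76% DMSO, CellTiter-Glo luminescent detection.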

[5] = qHTS RealTime-Glo MT Cell Viability Assay in HepG2 cells - 24 hour (AID 1224867); also: nearly all actives have a fitted effect of over 50% in size
Outline: (§1)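 Real-time, nonlytic viability: 600 HepG2 cells/well mixed with NanoLuc enzyme plus prosubstrate; 5 h settle, compound (DMSO) added by pintool; luminescence monitored over 40 h at 37 C.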

[6] = qHTS RealTime-Glo MT Cell Viability Assay in HEK293 cells - 32 hour (AID 1224868); also: top concentration of the series differs between compounds; nearly all actives have a fitted effect of over 50% in size
Outline: (§2)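 Cells + reagent dispensed (600 cells/well, HEK293) → 5 h at 37 C/5% CO2 → 23 nL compound in DMSO pinned → 40 h at 37 C → luminescence read at 0, 8, 16, 24, 32, 40 h.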

[7] = A CellTox Green Cytotoxicity Assay to monitor cytotoxicity in HEK293 cells - 0 hour (AID 1224869); also: nearly all actives have a fitted effect of over 50% in size
Outline: (§3)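 Cells (HEK293, 600/well) and dye reagent are dispensed together. After 5 h at 37 C, 23 nL compound is pinned in. Plates stay at 37 C for 40 h with fluorescence read at 0h, 8h, 16h, 24h, 32h and 40h.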

[8] = A CellTox Green Cytotoxicity Assay to monitor cytotoxicity in HEK293 cells - 40 hour (AID 1224871); also: nearly all actives have a fitted effect of over 45% in size
Outline: as §3

[9] = qHTS RealTime-Glo MT Cell Viability Assay in HEK293 cells - 16 hour (AID 1224872)
Outline: as §2

[10] = qHTS RealTime-Glo MT Cell Viability Assay in HepG2 cells - 8 hour (AID 1224873); also: nearly all actives have a fitted effect of over 55% in size
Outline: (§4)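 Real-time viability: cells seeded at 600 per well together with NanoLuc and cell-permeant prosubstrate, compounds added after 5 h incubation. Luminescence tracked at 0, 8, 16, 24, 32 and 40 h of exposure.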

[11] = qHTS RealTime-Glo MT Cell Viability Assay in HEK293 cells - 40 hour (AID 1224874); details: RealTime-Glo luminescence; max response: hits give low values; also: nearly all actives have a fitted effect of over 50% in size
Outline: (§5)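 Real-time viability in HEK293: signal arises when living cells convert a prosubstrate for NanoLuc in the medium, so luminescence tracks viable cell number. Compound (23 nL, DMSO) added 5 h post-seeding; kinetic reads at 0–40 h, 37 C.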

[12] = A CellTox Green Cytotoxicity Assay to monitor cytotoxicity in HEK293 cells - 24 hour (AID 1224875); also: nearly all actives have a fitted effect of over 45% in size
Outline: as §3

[13] = A CellTox Green Cytotoxicity Assay to monitor cytotoxicity in HepG2 cells - 16 hour (AID 1224876); also: nearly all actives have a fitted effect of over 45% in size
Outline: (§6)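 Cells and non-lytic dye reagent are dispensed together (600 HepG2 cells/well) and incubated 5 h before DMSO compound transfer. Kinetic fluorescence is then recorded in the same wells during 40 h at 37 C.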

[14] = qHTS RealTime-Glo MT Cell Viability Assay in HepG2 cells - 32 hour (AID 1224877); also: nearly all actives have a fitted effect of over 55% in size
Outline: as §1

[15] = A CellTox Green Cytotoxicity Assay to monitor cytotoxicity in HepG2 cells - 24 hour (AID 1224878); also: nearly all actives have a fitted effect of over 45% in size
Outline: as §6

[16] = A CellTox Green Cytotoxicity Assay to monitor cytotoxicity in HepG2 cells - 40 hour (AID 1224879); also: nearly all actives have a fitted effect of over 40% in size
Outline: as §6

[17] = qHTS RealTime-Glo MT Cell Viability Assay in HEK293 cells - 0 hour (AID 1224880)
Outline: as §5

[18] = qHTS RealTime-Glo MT Cell Viability Assay in HepG2 cells - 40 hour (AID 1224870); also: nearly all actives have a fitted effect of over 50% in size
Outline: as §4

[19] = qHTS assay to identify small molecule agonists of the estrogen related receptor (ERR) signaling pathway from Tox21 library (AID 1224849; calls by dose curve; also: nearly all actives have a fitted effect of over 15% in size); details: ERR reporter cell line, ONE-Glo luciferase, 18 h; at 92.4 µM (top of the series) unless noted
Outline: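 Cells carrying the ERR reporter were plated and allowed to settle for 6 h, exposed to library compounds for 18 h at 37 C, then lysed with ONE-Glo and luminescence measured.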
% is scaled to controls: 0 for no effect and ±100 for the full control effect.

[Cl-].[Cl-].[Cl-].[Yb+3]
inactive: Potency [1] | Potency [2] | Potency [3] | Potency [4] | Potency [5] | Potency [6] | Potency [7] | Potency [8] | Potency [9] | Potency [10] | max response [11] 28.3% | Potency [12] | Potency [13] | Potency [14] | Potency [15] | Potency [16] | Potency [17]

OCC(Br)CBr (centres undefined)
inactive: Potency [1] | Potency [2] | Potency [3] | Potency [4] | Potency [5] | Potency [6] | Potency [7] | Potency [18] | Potency [8] | Potency [9] | Potency [10] | Potency [12] | Potency [13] | Potency [14] | Potency [16] | Potency [17]

NC1CCC(CC2CCC(N)CC2)CC1 (centres undefined)
inactive: Potency [1] | Potency [2] | Potency [3] | Potency [4] | Potency [5] | Potency [7] | Potency [18] | Potency [8] | Potency [9] | Potency [10] | Potency [12] | Potency [13] | Potency [14] | Potency [15] | Potency [16] | Potency [17]

Nc1c(Cl)c(Cl)c(Cl)c(Cl)c1Cl
inactive: Potency [1] | Potency [2] | Potency [3] | Potency [4] | Potency [5] | Potency [6] | Potency [7] | Potency [18] | Potency [8] | Potency [9] | Potency [10] | max response [11] -2.22% | Potency [12] | Potency [14] | Potency [17]

CCCC[N+]1(C)CCCC1 (tested in a mixture with another compound)
inactive: Potency [1] | Potency [2] | Potency [3] | Potency [4] | Potency [5] | Potency [6] | Potency [7] | Potency [8] | Potency [9] | Potency [10] | max response [11] 8.56% | Potency [12] | Potency [13] | Potency [14] | Potency [15] | Potency [16] | Potency [17]

CC(Cl)CCl (centres undefined)
inactive: Potency [1] | Potency [2] | Potency [3] | Potency [4] | Potency [5] | Potency [6] | Potency [7] | Potency [18] | Potency [8] | Potency [10] | max response [11] -4.79% | Potency [12] | Potency [13] | Potency [14] | Potency [15] | Potency [16] | Potency [17]

CCO/N=C(\CC)C1=C(O)CC(c2c(C)cc(C)cc2C)CC1=O (centres undefined)
inactive: Potency [1] | Potency [2] | Potency [3] | Potency [4] | Potency [5] | Potency [7] | Potency [8] | Potency [10] | Potency [12] | Potency [14]

S=C=Nc1ccccc1
inactive: Potency [1] | Potency [2] | Potency [3] | Potency [4] | Potency [5] | Potency [6] | Potency [7] | Potency [18] | Potency [8] | Potency [9] | Potency [10] | Potency [12] | Potency [13] | Potency [14] | Potency [15] | Potency [16] | Potency [17]

COCCC#N
inactive: Potency [1] | Potency [2] | Potency [3] | Potency [4] | Potency [5] | Potency [6] | Potency [7] | Potency [8] | Potency [10] | max response [11] 7.47% | Potency [12] | Potency [13] | Potency [14] | Potency [15] | Potency [16] | Potency [17]

N#Cc1ccc(N(CC(N)=O)CC(F)(F)F)cc1C(F)(F)F
inactive: Potency [1] | Potency [2] | Potency [3] | Potency [4] | Potency [5] | Potency [6] | Potency [7] | Potency [18] | Potency [8] | Potency [9] | Potency [10] | Potency [12] | Potency [13] | Potency [14] | Potency [15] | Potency [16] | Potency [17]

CCN(CC)C(=O)N[C@@H]1C=C2c3cccc4[nH]cc(c34)C[C@@H]2N(C)C1
inactive: Potency [1] | Potency [2] | Potency [3] | Potency [4] | Potency [5] | Potency [6] | Potency [7] | Potency [18] | Potency [8] | Potency [9] | Potency [10] | Potency [12] | Potency [13] | Potency [14] | Potency [16] | Potency [17]

CN
inactive: Potency [1] | Potency [2] | Potency [3] | Potency [4] | Potency [5] | Potency [7] | Potency [8] | Potency [9] | Potency [10] | Potency [12] | Potency [13] | Potency [14] | Potency [15] | Potency [16] | Potency [17]

CSC(=O)c1c(C(F)F)nc(C(F)(F)F)c(C(=O)SC)c1CC(C)C
inactive: Potency [1] | Potency [2] | Potency [3] | Potency [4] | Potency [5] | Potency [6] | Potency [7] | Potency [8] | Potency [9] | Potency [10] | Potency [12] | Potency [13] | Potency [14] | Potency [15] | Potency [16] | Potency [17]

C#CCC1=C(C)C(OC(=O)C2C(C=C(C)C)C2(C)C)CC1=O (centres undefined)
inactive: Potency [1] | Potency [2] | Potency [3] | activity change, positive = activation [19] -46% | Potency [5] | Potency [7] | Potency [18] | Potency [8] | Potency [10] | Potency [12] | Potency [13] | Potency [14] | Potency [16] | Potency [17]
